# Tau fibril ThT: tau fibrillization inhibition (ThT binding) | Potency, µM (top dose mostly 57.4 µM), inactives show at the highest dose activity, negative = inhibition, actives largely listed as inhibitors | P10636 | recombinant tau K18 P301L, heparin-induced fibrillization, ThT fluorescence | hit rate 2.1% among 270,000; note: potency is the fitted concentration of half-maximal effect; nearly all actives have a fitted effect of over 55% in size
# Target sequence (P10636 561-689 P618L limits assumed): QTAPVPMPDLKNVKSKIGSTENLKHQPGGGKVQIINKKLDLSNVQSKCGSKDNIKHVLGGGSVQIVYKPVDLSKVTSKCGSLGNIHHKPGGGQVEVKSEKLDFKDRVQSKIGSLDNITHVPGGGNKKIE
#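 Using a mix of unlabeled (15 uM) and Alexa 594-labeled (0.24 uM) tau K18 P301L, heparin-triggered fibrillization over 6 hr at 37 C was scored by ThT fluorescence.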
# Tau fluor cs: counter-screen for tau fibril formation inhibitors | tau K18 P301L (four-repeat tau fragment) Alexa594 fluorescence, heparin fibrillization | Potency, µM (top dose mostly 57.7 µM), inactives show at the top dose activity change, negative = decrease | hit rate 0.93% among 280,000; note: potency is the fitted concentration of half-maximal effect; nearly all actives have a fitted effect of over 55% in size
#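 Human K18 P301L tau (15 uM unlabeled plus 0.24 uM Alexa 594-labeled, final) in 100 mM sodium acetate pH 7 was mixed with compound and 20 uM heparin and incubated 6 hr at 37 C.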
# PNC assembly inh: blocks assembly of the perinucleolar compartment | hit rate 3.1% among 140,000 | activity change (PNC), negative = inhibition, % at 10 µM | PC3M PTB-GFP, PNC prevalence imaging, 16 h; stronger effect = lower value | AID 2417;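 active = readout at or below -70, meaning at least 70% loss of cells showing the perinucleolar compartment, a nuclear body marking cancer cells; inconclusive = readout between -30 and a set limit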;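 note: plate controls were DMSO wells for no effect and camptothecin positive control wells for full effect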
#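 Compounds are pinned in duplicate onto adhered PC3M cells stably expressing GFP-tagged PTB and incubated 16 h at 37 C. Cells are then fixed, nuclei stained with Hoechst, and PNC-positive cells counted.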
# TR SRC2 fluor cs: alters Texas Red total fluorescence, flagging assay interference | TRb/SRC2 Texas Red total fluorescence interference | AID 1479 | Potency, µM (series often up to 106 µM), for inactives: at the highest dose fluorescence change, negative = quenching | hit rate 0.29% among 280,000; active = well fitted curve in either direction with a large enough effect; inconclusive = small, poorly fitted or top-dose-only effect; note: potency is the fitted concentration of half-maximal effect
#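 Human TRβ ligand-binding domain (0.6 uM) and Texas Red SRC2 peptide (20 nM) in Tris buffer with 1 uM T3 and 5% DMSO were incubated with pinned compound for 5 hr at ambient temperature. Total fluorescence was computed as S + 2P (555/632 nm).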
# Tau fibril FP: tau fibrillization inhibition (FP); P10636; K18 P301L tau heparin fibrillization, Alexa594 FP, 6 h; hit rate 0.39% among 280,000; Potency, µM (highest dose often 57.7 µM), without a hit: top-dose activity, negative = inhibition, most hits filed as inhibitors; AID 1468; note: potency is the fitted concentration of half-maximal effect; nearly all actives have a fitted effect of over 55% in size
#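 Human K18 P301L fragment (15 uM unlabeled plus 0.24 uM Alexa 594-labeled) in 100 mM sodium acetate pH 7 with compound, aggregation induced by 20 uM heparin for 6 hr at 37 C. ThT (30 uM) added for 1 hr, then Alexa 594 FP read.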
# TRb SRC2 PPI: inhibitors of human thyroid hormone receptor beta-SRC2 interaction | P10828 | TRbeta-SRC2 peptide binding, fluorescence polarization; receptor liganded with 1 µM T3 | Potency, µM (titrated, usually from 106 µM), for the others: at the highest dose activity change, negative = inhibition, hits mostly inhibitors | hit rate 0.065% among 280,000 | AID 1469;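 note: potency is the fitted concentration of half-maximal effect; plate controls were bound peptide for no effect and peptide without receptor for full effect; nearly all actives have a fitted effect of over 50% in size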
# Target sequence (P10828 whole entry, looked up): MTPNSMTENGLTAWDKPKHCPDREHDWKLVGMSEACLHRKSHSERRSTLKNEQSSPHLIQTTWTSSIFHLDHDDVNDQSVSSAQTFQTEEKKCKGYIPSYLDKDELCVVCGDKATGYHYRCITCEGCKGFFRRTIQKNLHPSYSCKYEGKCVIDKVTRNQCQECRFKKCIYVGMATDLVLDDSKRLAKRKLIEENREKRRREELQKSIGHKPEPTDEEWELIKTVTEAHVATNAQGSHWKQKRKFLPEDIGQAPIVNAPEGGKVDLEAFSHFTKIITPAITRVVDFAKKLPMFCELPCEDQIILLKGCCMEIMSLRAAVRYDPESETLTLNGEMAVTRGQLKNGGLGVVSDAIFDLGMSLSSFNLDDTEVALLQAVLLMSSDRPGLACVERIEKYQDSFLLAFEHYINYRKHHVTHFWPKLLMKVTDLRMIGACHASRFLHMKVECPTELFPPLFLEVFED
#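 Binding of a 20-amino-acid Texas Red SRC2 peptide (20 nM) to TRb ligand-binding domain (0.6 uM) with agonist T3 at 1 uM was followed by fluorescence polarization after a 5 hr room-temperature incubation.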
# Starred values were filed as active, the others as inactive; ? = inconclusive; . = not tested or not shown; ! = not confirmed by another sample; [ ] = another dose, or the depositor's remark. Rows were chosen to be rich in hits. Some 4.6% of all compounds tested hit in one or more screens of this group. Unless noted, calls come from the whole dose curve; as a rule, active = well fitted curve in the direction sought with a large enough effect; inconclusive = small, poorly fitted or top-dose-only effect, or another doubt; inactive = no such curve, though single readings can be large; an effect the other way counts as inactive or inconclusive. Unless noted, % is set by controls: 0 for no effect and ±100 for the full control effect.
SMILES,Tau fibril ThT,Tau fluor cs,PNC assembly inh,TR SRC2 fluor cs,Tau fibril FP,TRb SRC2 PPI
CCOc1ccc(C(=O)CCN2CCCCC2)cc1,9.2%,2.5%,-126.9*,-4.2%,9.7%,7.7%
CN1CCN(CCCNC(=O)c2nnc(Cc3c(F)cccc3Cl)o2)CC1,0.5%,1.9%,?,-0.5%,3.8%,2.1%
COc1ccc(C(=O)Nc2nc3c(s2)CCCC3)cc1S(=O)(=O)N1CCCc2ccccc21,-7.5%,-28.0%,-123.3*,-1.5%,?,-1.3%
CCOC(=O)c1ccc(NC(=O)Nc2cc3c(cc2N2CCCC2)n(C)c(=O)n3C)cc1,?,14.1µM*[quencher],.,-1.4%,11.9%,-4.6%
O=C(O)c1ccccc1C(=O)Nc1ccc(-n2ccc(C(F)(F)F)n2)cc1,-3.0%,-5.8%,.,-2.4%,2.0%,-2.2%
CSc1cccc(NC(=O)C2CCN(S(=O)(=O)c3ccc4[nH]c5c(c4c3)CCCCC5)CC2)c1,5.8%,?,.,-2.0%,-5.5%,-2.0%
COCCNC(=S)Nc1ccc2nc(N3CCCC3)cc(C)c2c1,-11.2%,-4.3%,8.8,-2.6%,1.0%,-6.0%
O=C1N=c2ccccc2=C1c1sc(Nc2ccc(O)cc2)nc1O,2.24µM*,14.1µM*[quencher],.,-15.6%,5.4%,-1.4%
COc1ccc(OCC2c3cc(OC)c(OC)cc3CCN2C(=O)c2c(F)cccc2F)cc1 (stereo not given),-6.1%,-22.8%,.,0.1%,1.0%,8.5%
CCN(CC)c1nc2c3c(nc4c(c3c1C#N)CC(=O)N4c1ccc(Cl)cc1)NC(C)=N2,15.8µM*,?,12.8,-2.3%,?,5.4%
O=C(N1CCOCC1)n1nnc2ccccc21,-6.0%,-2.3%,?,2.5%,4.9%,-1.1%
S=C(Nc1ccc(Cl)cc1)NC1CCCCC1,-9.6%,-29.6%,.,0.4%,-4.2%,-1.0%
CC1=C(C(=O)Nc2ccc(C)cc2C)C(c2ccc(O)cc2)n2nc(SCC(=O)c3ccc(C)cc3)nc2N1 (stereo not given),?,12.6%,.,-15.4%,?,2.4%
COc1ccc(Oc2ccc(/C=C/C(=O)c3ccc(O)cc3)cc2[N+](=O)[O-])cc1,?,?,-113.4*,-15.8%,?,-13.5%
COc1ccc2c(c1)-c1nc(NC(=O)c3cccc(Br)c3)sc1CC2,?,?,.,3.5%,?,0.2%
Oc1cccc2c(NC(=S)Nc3ccc(SC(F)F)cc3)cccc12,10µM*,11.2µM*[quencher],78.1,-1.3%,?,5.8%
Cc1ccc(C)c(S(=O)(=O)NCC(c2ccc(N(C)C)cc2)N2CCOCC2)c1 (stereo not given),?,?,.,1.1%,-4.5%,-2.4%
CC(C)CNc1cc(Cl)c(S(=O)(=O)NCC(C)C)cc1C(=O)O,-6.2%,-0.7%,?,0.9%,-1.9%,4.8%
Cc1cc(N2CCN(C)CC2)nc2ccc(NC(=S)NC3CC3)cc12,-12.1%,-4.8%,.,0.3%,0.4%,-6.4%
O=C(Cn1cc(S(=O)(=O)Cc2ccccc2)c2ccccc21)Nc1ccccc1,-12.4%,?,-82.3*,-1.6%[53 µM],-7.2%,-0.1%[53 µM]
CCOC(=O)c1cn2ccc(C)cc2n1,-9.9%,-7.6%,.,-1.3%[53 µM],-4.3%,2.9%[53 µM]
O=C(Nc1ccc(F)cc1)c1nc(SCc2ccccc2F)ncc1Cl,0.8%,-5.6%,.,-2.6%,-12.1%,-10.0%
O=C(Oc1ccc(Br)cc1C(=S)N1CCCCC1)c1cc([N+](=O)[O-])cc([N+](=O)[O-])c1,?,22.4µM*[quencher],13.6,-2.9%,-0.7%,-13.3%
O=C(Nc1ccc(N2CCOCC2)cc1)C1CCCCN1S(=O)(=O)c1ccccc1 (stereo not given),.,-23.3%,.,-1.7%,0.9%,7.1%
CCOc1ccc(-c2nnn(CC(=O)NCc3ccco3)n2)cc1OCC,2.2%,-5.8%,-100.0*,1.2%,-0.9%,-1.2%
SMILES,Tau fibril ThT,Tau fluor cs,PNC assembly inh,TR SRC2 fluor cs,Tau fibril FP,TRb SRC2 PPI
O=C1C(NS(=O)(=O)c2cccs2)=C(N2CCN(Cc3ccccc3)CC2)C(=O)c2ccccc21,15.8µM*,?,.,-4.9%,-11.6%,0.3%
CCOc1cc(C2CC(=O)Nc3cc4c(cc32)OCCO4)ccc1O (stereo not given),-15.3%,-14.5%,.,-2.0%,-5.0%,-4.6%
CCn1c(CSc2ncn[nH]2)nc2cc(C(=O)O)ccc21,-2.3%,-2.5%,.,?,-1.0%,?
O=C(NCc1ccccc1)Nc1cc(Cl)ccc1Cl,-4.3%,-13.2%,.,-0.7%,-6.1%,-8.2%
CCNC(=S)N1CCN(c2ccc([N+](=O)[O-])cc2)CC1,5.62µM*,-5.2%,13.5,0.3%,2.2%,4.1%
COc1cc(C(=O)NC(=S)Nc2ccc(NC(=O)c3ccco3)cc2)cc(OC)c1OC,-16.1%,-4.5%,59.3,-1.9%,?,2.3%
CC(C)(C)c1cc(-c2nc(N)nc(N)n2)cc(C(C)(C)C)c1,?,-6.5%,-16.2,-2.2%,28.2µM*,-0.8%
CC(=O)c1cc(NC(=O)c2cccc(C(F)(F)F)c2)c(=O)oc1C,25.1µM*,-28.5%,.,0.4%,35.5µM*,-6.9%
CCOC(=O)N1CC=C2C(C#N)=C(N)C(C#N)(C#N)[C@H](c3cccs3)C2C1 (stereo not given in full),?,-4.5%,-100.0*,-6.3%,-9.8%,8.1%
Cn1c(C(=O)N2CCCC(C(=O)NCCc3ccccc3)C2)cc2sccc21 (stereo not given),-3.6%,0.2%,48.5,.,3.4%,.
COc1cc(/C=C(\NC(=O)c2ccccc2)C(=O)Nc2cccc(O)c2)c([N+](=O)[O-])cc1OC,-14.8%,-19.4%,13.3,-1.1%,-11.5%,2.1%
COC(=O)N1[C@H](C)C=C[C@]1(Cc1ccccc1)C(=O)NCc1ccc(C)o1,?,-6.1%,.,-0.4%,?,8.4%
Cc1noc(NS(=O)(=O)c2ccc(N/C=C\C(=O)c3cccc4ccccc34)cc2)c1C,10µM*,-16.1%,.,-6.7%,-5.1%,-1.9%
CC1(C)CC(=O)C2=C(C1)N(c1cccc(Cl)c1)C(=O)NC2(C(F)(F)F)C(F)(F)F,-1.6%,-2.6%,-80.2*,0.1%,-2.3%,-6.1%
CCCn1nc(C(=O)OCC(=O)Nc2ncc(Cl)c(C)c2Cl)c2ccccc2c1=O,-4.1%,-1.0%,-112.6*,0.1%,6.1%,10.5%

# Bioassay records from PubChem.
